# Source: PubChem BioAssay AID924 (National Center for Advancing Translational Sciences (NCATS), 2007)
# Hit rate of the full screen: of about 130,000 compounds, about 1,200 (0.92%) were called active. A call without a number means that no potency is given here. Inconclusive results (about 3%) are left out. The call rests on the fitted dose curve; in most records, active means well fitted cell-killing curve with a large enough effect; inconclusive means small, poorly fitted or top-dose-only effect; inactive means no such curve, though single readings can be large or run the other way. The full list was thinned out, with actives kept by preference.
# Assay: qHTS Screen for Compounds that Selectively Target Cancer Cells with p53 Mutations: Cytotoxicity of p53ts Cells at the Permissive Temperature; further: nearly all actives have a fitted effect of over 55% in size
# Details: H1299-p53A138V at 32C, ATP luminescence viability, 24 h; series mostly up to 46.1 µM
# Summary of the method: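 ATP-content luminescence (ATPlite) read-out after 24 h compound exposure at 32C in H1299-p53A138V cells (600/well). Tested up to 46 uM. Normalized to DMSO (0%) and 100 uM tamoxifen (100% killing); Hill-fit AC50.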
# Potency means the concentration at half of the fitted maximal effect.
row,SMILES,Potency
1,Cc1nn2c(=O)cc(COC(=O)c3ccccc3NC(=O)COc3ccccc3C)nc2s1,inactive
2,Cc1ccccc1N1CC(c2nc3ccccc3[nH]2)CC1=O (configuration not stated),inactive
3,CCCCc1nn2c(=O)cc(COC(=O)c3ccccc3NC(=O)C(C)(C)C)nc2s1,inactive
4,O=C(Nc1cc(C(F)(F)F)ccc1Cl)c1ccc2c(c1)CCN2S(=O)(=O)c1ccccc1,inactive
5,COc1ccc2cc(-c3nc(Cl)c4c5c(sc4n3)CC(C)CC5)c(=O)oc2c1 (configuration not stated),inactive
6,CC(=O)c1ccc(NC(=O)c2nc(-c3ccc(C)cc3)n3c2CCCCC3)cc1,inactive
7,CCOc1ccc(NC(=O)CSc2c3c(nc4ccccc24)CCCC3)cc1,22.4 µM (active)
8,COc1ccc(OCC(=O)Nc2cccc(C(=O)OCc3cc(=O)n4nc(C)sc4n3)c2)cc1,inactive
9,O=C(Cn1c(=O)nc(-c2ccccc2)c2cc(Cl)ccc21)NCc1ccc(Cl)cc1,10 µM (active)
10,CCN(CC)S(=O)(=O)c1cccc(C(=O)Nc2ccccc2)c1,inactive
11,COc1ccc2c(c1)CCc1c(C(=O)Nc3cc(C)ccc3O)noc1-2,inactive
12,Cc1ccc2nc(N3CCN(c4cccc(Cl)c4)CC3)c3nnnn3c2c1,inactive
13,COc1ccccc1N1CCN(C2C(=O)c3ccccc3N2C(C)=O)CC1 (configuration not stated),inactive
14,CCC(C(=O)Nc1cccc(-c2nc3cccnc3s2)c1C)c1ccccc1 (configuration not stated),inactive
15,CC(C)Sc1oc(-c2cccs2)nc1S(=O)(=O)c1ccc(Cl)cc1,inactive
16,OCCCN1c2ccccc2Nc2nnc(-c3ccccc3)cc21,12.6 µM (active)
17,Cc1ccc(-c2nc(S(=O)(=O)c3ccc(C)cc3)c(N3CCCCCC3)o2)cc1,inactive
18,CCN1CCN(Cc2c(O)ccc3oc(C)c(C(=O)Nc4ccc(C)cc4C)c23)CC1,inactive
19,COc1ccc(NC(=O)c2c(C)oc3c2CCCC3)cc1,inactive
20,CCOc1ccccc1C(=O)NCC(c1ccc(N(C)C)cc1)N1CCCC1 (configuration not stated),inactive
21,CCSc1ncc(Cl)c(C(=O)Nc2cc(C)ccc2C)n1,inactive
22,Cn1c(=O)c(C(=O)O)nn(-c2ccccc2)c1=O,inactive
23,CCc1cc2c(cc3c(=O)n(CC(=O)NCc4cccc(Cl)c4)nc(CC)n32)s1,inactive

row,SMILES,Potency
1,Cc1nn2c3ccccc3nc2n(C)c1=O,inactive
2,Cn1c(=NC(=O)CSCC(=O)N2CCOCC2)sc2ccccc21,inactive
3,CCNC(=O)c1cc2n(n1)CCCN(Cc1ccc(C)cc1)C2=O,inactive
4,c1c2c(cc3sc(N4CCCCC4)nc13)OCCO2,1.26 µM (active)
5,CCC(CC)c1nn2cc(-c3ccccc3)nc2s1,5.01 µM (active)
6,Cc1cc(C)c(NC(=O)CCc2c(C)nc3c(c(C)nn3C(C)(C)C)c2C)c(C)c1,inactive
7,Cc1ccccc1NC(=O)c1ccccc1,inactive
8,CN(c1nc2ccccc2n2c(-c3ccco3)nnc12)S(=O)(=O)c1ccccc1,inactive
9,Cc1ccc(F)cc1NC(=O)c1cccc(N(C)C)c1,inactive
10,CCOc1ccccc1NC(=O)CSc1ncc(S(=O)(=O)c2ccc(C(C)(C)C)cc2)c(=O)[nH]1,inactive
11,C/C(=C\C(=O)c1ccccc1)Nc1cccc(O)c1,10 µM (active)
12,CN1C(=O)c2ccccc2Sc2ccc(NC(=O)Cc3ccc(Cl)cc3)cc21,inactive
13,CCOc1ccc(N(Cc2ccccc2)C(=O)c2nc(SCC)ncc2Cl)cc1,inactive
14,Cn1c(-c2ccco2)nc2cc3ccccc3cc21,1.26 µM (active)
15,COc1ccc(N(C)C(=O)C2CCN(S(=O)(=O)c3cc(Br)cc4c3N(C(C)=O)CC4)CC2)cc1,inactive
16,Cc1cccc(N2CCN(C(=O)CCn3c(=O)c4cccn4c4cccnc43)CC2C)c1 (configuration not stated),inactive
17,COc1ccc(NC(=O)c2sc3nc[nH]c(=O)c3c2C)cc1,inactive
18,Cc1ccc(S(=O)(=O)/N=C(/Nc2ccccn2)c2ccc(Cl)cc2)cc1,inactive
19,Cc1c(NC(=O)C(C)(C)C)cccc1-c1nc2ccccc2s1,12.6 µM (active)
20,CCC(=O)N1c2ccccc2CC1C(=O)N1CCN(c2cccc(OC)c2)CC1 (configuration not stated),inactive
21,O=C(Nc1cccc(NC(=O)c2ccc(Br)cc2)c1)c1ccccc1,inactive
22,Cc1nn2c3cc(N4CCOCC4)ccc3nc2c2ccccc12,2 µM (active)
23,CCOc1ccc(NC(=O)c2ncoc2-c2ccco2)cc1,12.6 µM (active)

row,SMILES,Potency
1,CC(=O)c1cccc(Nc2ccc3cc(S(=O)(=O)N4CCC(C)CC4)ccc3n2)c1,inactive
2,COc1cc(NC(=O)CCn2nc(C)cc2C)cc(OC)c1OC,inactive
3,COc1ccc(OC)c(-c2noc(N3CCN(c4cc(Cl)ccc4C)CC3)n2)c1,inactive
4,O=C(Nc1nc2c(s1)CCCC2)c1ccccc1F,7.94 µM (active)
5,COc1ccc(NC(=O)NC(C)c2c(-n3cccc3)sc(C)c2C)cc1OC (configuration not stated),inactive
6,CCOC(=O)c1cccc(NS(=O)(=O)c2cc(-c3cnc(C)o3)ccc2OC)c1,inactive
7,O=C(CCSCc1ccccc1F)N1CCN(c2ccc(Cl)cc2)CC1,inactive
8,O=C(Nc1ccc(NC(=O)c2cccs2)cn1)c1ccco1,6.31 µM (active)
9,C/C(=C\C(=O)c1cccnc1)Nc1ccc(C)c(C)c1,inactive
10,O=C(O)CSCc1nc2ccccc2s1,inactive
11,COc1ccccc1CNC(=O)c1ccc(NC(=O)N2CC(C)Sc3ccccc32)cc1 (configuration not stated),inactive
12,O=C(CSc1oc(-c2ccc(F)cc2)nc1S(=O)(=O)c1ccc(Br)cc1)NC1CCCCC1,inactive
13,Cc1ccc(C(=O)Nc2ccc3[nH]c(=O)c(=O)[nH]c3c2)cc1,inactive
14,COc1ccccc1CNC(=O)Cn1nc(C)c2nn(-c3ccc(Cl)cc3)c(C)c2c1=O,inactive
15,CCN1CCC(N(Cc2ccc(F)cc2)C(=O)Nc2cc(C)ccc2C)CC1,inactive
16,Cc1c(NC(=O)Cc2ccccc2)cccc1-c1nc2cccnc2s1,inactive
17,Cc1nc2nc(SCC(=O)NC3CCC(C)CC3)nn2c(C)c1Cc1ccccc1Cl (configuration not stated),inactive
18,CSc1oc(-c2cccs2)nc1S(=O)(=O)c1ccc(Br)cc1,inactive
19,Cc1ccc(NC(=O)c2nc(S(=O)(=O)Cc3cccc(C)c3)ncc2Cl)cc1,17.8 µM (active)
20,COc1ccc(CNC(=O)c2ccc(NC(=O)N3CC4CCCN4c4ccccc43)cc2)cc1 (configuration not stated),inactive
21,CC(C)c1ccc(NC(=O)c2ccc3c(O)c(S(=O)(=O)c4ccccc4)c(=O)[nH]c3c2)cc1,12.6 µM (active)
